# Measured values from PubChem BioAssay (NCATS).
# Inconclusive results are not listed. Calls of active or inactive are those of the source. Unless noted, calls come from the whole dose curve; as a rule, active = well fitted inhibition curve with a large enough effect; inconclusive = small, poorly fitted or top-dose-only effect; inactive = flat fitted curve, though single readings scatter. Peptide text beside a SMILES is read from it.
# What was measured:
# [1] = qHTS drug screen for cell cycle checkpoint inhibitors in PARPi-resistant BRCA-mutant ovarian cancer cell lines. (AID 1963452; calls by dose curve); details: PEO1/OlaR viability, CellTiter-Glo luminescence, 96 h, stronger effect = lower value
# Summary of the method: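 PEO1, PEO4 and PEO1/OlaR ovarian cancer cells, 600 per well, exposed 96 h at 37C to a dilution series. Viability read by CellTiter-Glo luminescence, normalized to DMSO and empty wells; activity summarized as Z-AUC.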
# [2] = qHTS for identification of novel therapeutic agents for treatment of microphthalmiaassociated transcription factor (MiT) renal cell carcinoma (RCC) (AID 1963991; calls by dose curve; note: potency is the fitted concentration of half-maximal effect); details: CellTiter-Glo, 48 h; for z-score: stronger effect = lower value
# Summary of the method: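 Three TFE3-fusion RCC cell lines (UOK109, UOK124, UOK145), 500 cells/well, were exposed to the 1912-compound MIPE 4.0 library for 48 hours at 37 C. Viability was read by CellTiter-Glo luminescence, normalised to DMSO (100%) and empty wells (0%), with 11-concentration curve fits.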
# [3] = qHTS profiling for inhibitors of Plasmodium falciparum proliferation (AID 504749); note: nearly all actives have a fitted effect of over 60% in size; note: potency is the fitted concentration of half-maximal effect;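 for activity, negative = inhibition: 0% = DMSO vehicle and full inhibition = artemisinin control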; details: P. falciparum in erythrocytes, SYBR Green DNA, 72 h
# Summary of the method: (§1)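 Readout was DNA-dye fluorescence from lysed cultures, ex 485/em 535 nm. Parasitized red cells had grown 72 h with compound; data scaled between 0.29 uM artemisinin and DMSO wells and corrected using vehicle-only plates.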
# 3D7 = assay: as above; details: P. falciparum in erythrocytes, SYBR Green DNA, 72 h; series mostly up to 28.7 µM
# Summary of the method: as §1
# 7G8 = assay: as above; details: P. falciparum in erythrocytes, SYBR Green DNA, 72 h; series mostly up to 28.7 µM
# Summary of the method: as §1
# AA1029 = assay: as above; details: P. falciparum in erythrocytes, SYBR Green DNA, 72 h; series mostly up to 28.7 µM
# Summary of the method: as §1
# AS120 = assay: as above; details: P. falciparum in erythrocytes, SYBR Green DNA, 72 h; series mostly up to 28.7 µM
# Summary of the method: as §1
# [4] = measured here: PEO1 parental Z-AUC
# [5] = TFE3-RCC UOK109 viability, measured here: UOK109 Z-AUC
# [6] = TFE3-RCC viability, measured here: UOK124 Z-AUC
# [7] = TFE3-RCC viability, measured here: UOK145 Z-AUC
# [8] = at 28.7 µM (top of the series), parasite line A
# [9] = at 28.7 µM (top of the series), parasite line B
Structure (SMILES),Z-AUC [1],"Z-AUC [1, 4]",Z-AUC ([1]; measured here: PEO4 Z-AUC),"z-score [2, 5]","z-score [2, 6]","z-score [2, 7]","activity, negative = inhibition ([3]; at 12.8 µM (top of the series), parasite line A)","activity, negative = inhibition ([3]; at 12.8 µM (top of the series), parasite line B)",Potency (3D7),Potency (7G8),Potency (AA1029),Potency (AS120),"Potency ([2]; TFE3-RCC UOK109 viability, active = Z-AUC below -0.8 in all three lines)",Potency ([3]; parasite line A),"activity, negative = inhibition [3, 8]","activity, negative = inhibition [3, 9]",Potency ([3]; parasite line B)
CCOc1cc(CC(=O)N[C@@H](CC(C)C)c2ccccc2N2CCCCC2)ccc1C(=O)O,0.686 (inactive),0.341,0.628,0.724,0.688,0.737,4.74% (inactive),10.7% (inactive),inactive,inactive,inactive,inactive,–,–,–,–,–
CC[C@]1(O)C[C@H]2CN(CCc3c([nH]c4ccccc34)[C@@](C(=O)OC)(c3cc4c(cc3OC)N(C=O)[C@H]3[C@@](O)(C(=O)OC)[C@H](OC(C)=O)[C@]5(CC)C=CCN6CC[C@]43[C@@H]65)C2)C1,-0.637 (inactive),-1.14,-1.16,-0.827,-2.28,-0.98,–,–,–,141 nM (active),2510 nM (active),3550 nM (active),66.2 nM (active),2240 nM (active),–,–,–
O=c1c(O)c(-c2cc(O)c(O)c(O)c2)oc2cc(O)cc(O)c12,1.5 (inactive),1.23,1.17,0.252,0.375,-0.367,–,–,–,–,–,–,–,–,–,–,–
COc1cc2c(cc1OC)C1CC(=O)C(CC(C)C)CN1CC2 (stereo not drawn),0.0378 (inactive),0.296,0.889,0.853,0.433,0.758,–,–,inactive,inactive,inactive,inactive,–,–,3.41% (inactive),0.311% (inactive),–
CC(C)c1ccc2oc3nc(N)c(C(=O)O)cc3c(=O)c2c1,-0.387 (inactive),0.341,0.263,0.102,0.464,0.404,–,–,inactive,–,–,–,–,–,-29.9% (inactive),-11.5% (inactive),–
CC(C)(S)[C@@H](N)C(=O)O,0.193 (inactive),0.891,1.3,0.813,0.506,1.37,–,–,inactive,inactive,inactive,inactive,–,–,1.57% (inactive),-13.2% (inactive),–
CC1Cc2ccccc2N1NC(=O)c1ccc(Cl)c(S(N)(=O)=O)c1 (stereo not drawn),-0.461 (inactive),-0.0256,0.0474,0.928,0.508,0.493,–,–,–,–,–,–,–,–,–,–,–
O=C(O)CCNC(=O)c1ccc(N=Nc2ccc(O)c(C(=O)O)c2)cc1,-0.101 (inactive),0.264,0.361,1.03,0.51,0.488,–,–,inactive,inactive,inactive,inactive,–,–,4.07% (inactive),9.54% (inactive),–
COC(=O)[C@H](Cc1ccccc1)NC(=O)[C@@H](N)CC(=O)O (H-Asp-Phe-OMe),0.187 (inactive),0.0667,0.437,0.591,0.672,0.618,–,–,inactive,inactive,inactive,inactive,–,–,5.55% (inactive),9.71% (inactive),–
CC(=O)Nc1ccc(O)cc1,0.911 (inactive),0.308,0.415,1.26,0.904,0.696,–,–,–,–,–,–,–,–,–,–,–
COC(=O)C1=C(C)NC(C)=C(C(=O)OCCCN2CCC(c3ccccc3)(c3ccccc3)CC2)C1c1cccc([N+](=O)[O-])c1 (stereo not drawn),0.516 (inactive),0.68,0.403,1.29,0.568,0.759,–,–,2820 nM (active),2000 nM (active),4470 nM (active),2820 nM (active),–,4470 nM (active),–,–,6310 nM (active)
CC(=O)NC[C@H]1CN(c2ccc(N3CCOCC3)c(F)c2)C(=O)O1,-0.303 (inactive),-0.362,-0.619,-0.988,0.658,1.47,–,–,–,–,–,–,–,–,–,–,–
N[C@@H](Cc1cc(I)c(Oc2cc(I)c(O)c(I)c2)c(I)c1)C(=O)O,-1.16 (inactive),-0.336,-0.169,0.737,0.682,0.762,–,–,inactive,inactive,inactive,inactive,–,–,-3.11% (inactive),-2.18% (inactive),–
Clc1ccc(C(Cn2ccnc2)OCc2ccsc2Cl)c(Cl)c1 (stereo not drawn),-0.189 (inactive),-0.0624,0.0924,–,–,–,–,–,2510 nM (active),447 nM (active),7940 nM (active),1120 nM (active),–,2820 nM (active),–,–,2820 nM (active)
Nc1nc(Cl)nc2c1ncn2[C@H]1C[C@H](O)[C@@H](CO)O1,-0.756 (inactive),-0.859,-0.649,–,–,–,–,–,inactive,inactive,inactive,inactive,–,–,-3.94% (inactive),14.5% (inactive),–
Cc1cc(C2CCCCC2)n(O)c(=O)c1,0.662 (inactive),0.159,-0.0703,–,–,–,–,–,–,3160 nM (active),–,3550 nM (active),–,–,–,–,3550 nM (active)
Cc1cc2c(s1)Nc1ccccc1N=C2N1CCN(C)CC1,-0.767 (inactive),-0.886,-0.45,0.52,0.714,0.593,–,–,inactive,–,inactive,inactive,–,–,6.07% (inactive),8.04% (inactive),–
